# Measured values published in PubChem BioAssay.
# Test: small-molecule microarray binders of probe aShh, primary screen, biochemical, biotinylated probe, 635/667 nm fluorescence (AID 1114);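 note: probe is biotin-labelled aShh protein from a stem cell growth factor screen; measures binding of labelled protein to compounds printed on the slide; score merges feature fluorescence at 667 nm with signal-to-noise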
# Conditions: higher = more signal
row,Structure (SMILES),composite z-score
1,CCCCCN1CC=CC23O[C@@H]4/C=C\CCC(C)OC(=O)C4[C@H]2C(=O)N(CCCCCO)[C@@H]3C1=O (some centres undefined),-0.147
2,CC(C)Cc1ccc(CN2CC[C@@H](NS(=O)(=O)c3ccccc3)C2)cc1,-0.455
3,C=CCC(OC(C)=O)[C@@H]1[C@@H](N(Cc2cccc3ccccc23)C(=O)c2ccc(C)cc2)c2cc(OCCCO)ccc2N1C(=O)Cc1ccc(OC)cc1 (some centres undefined),0.0278
4,CN1C(=O)C2C=CC(C(O)c3ccccn3)N(Nc3ccccc3)C2C1=O (centres undefined),0.318
5,COc1cccc(C(=O)O[C@H]2CC[C@]3(C)C4=C(CCC3C2(C)C)[C@]2(C)CC[C@H]([C@H](C)CCCC(C)C)[C@@]2(C)CC4)c1 (some centres undefined),-0.138
6,COc1ccc(C(=O)Nc2cccc(CN3C(=O)[C@@]4(O[C@@H](CCn5cc(CCO)nn5)[C@H]([Si](C)(C)c5ccc(OC)cc5)[C@H]4C)c4ccccc43)c2)cc1,0.13
7,O=C1N(CCS(=O)(=O)c2ccccc2)Cc2ccccc2C[C@]12N=C(c1ccc(OCCCO)cc1)O[C@@H]2c1ccccc1,0.21

# Test: small-molecule microarray binders of probe aNog, primary screen, biochemical, biotinylated probe, 635/667 nm fluorescence (AID 1115);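 note: probe is biotinylated aNog protein used at 0.15 µg/mL for 1 h at 4 C; z-score combines 667 nm fluorescence of each spot with its signal to noise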
# Conditions: higher = more signal
row,Structure (SMILES),composite z-score
1,CC(C)c1ccc(NN2C(C(O)c3ccc(N(C)C)cc3)C=CC3C(=O)N(c4ccccc4)C(=O)C32)cc1 (centres undefined),0.842
2,CC(C)NC(=O)[C@@H]1c2ccccc2C(=O)N(Cc2ccccc2)[C@H]1c1ccc(CO)cc1,-0.647
3,CCOC(=O)C[C@H]1[C@H](OC(=O)c2ccccc2-c2ccccc2)[C@@H](NC(=O)Cc2ccc(OC)cc2)c2cc(OCCCO)ccc2N1C(=O)c1ccccc1,-0.443
4,Cc1ccc(S[C@]2(C(=O)O)CC(=O)N(C3Cc4ccccc4C3)[C@@H]2c2ccc(CO)cc2I)cc1,0.22
5,CC(C)(C)OC(=O)CC[C@@]1(C(=O)NCCN2CCOCC2)N=C(c2ccc(OCCCO)cc2)O[C@@H]1c1ccccc1,-0.193
6,CCCN1C(=O)[C@@]2(CCC(=O)OC(C)(C)C)N=C(c3ccc(OCCCO)cc3)O[C@H]2c2ccccc21,-0.0875
7,COCCOC(=O)N1C(=O)[C@@]2(c3cc(C#CCC(C(=O)OC)C(=O)OC)ccc31)[C@H](c1ccc(O)cc1)N1[C@H](c3ccccc3)[C@H](c3ccccc3)OC(=O)[C@H]1[C@@H]2C(N)=O,1.29
8,N#Cc1ccc(NN2C(C(O)c3ccc([N+](=O)[O-])cc3)C=CC3C(=O)N(c4ccccc4)C(=O)C32)cc1 (centres undefined),1.18
9,COCC(=C=CC[C@H](O)c1ccc(OCCO)cc1)C[C@H](O)c1cc(Cl)cc(Cl)c1O,0.277
10,CCOC(=O)C1=CC[C@@H](c2ccccc2)N(S(=O)(=O)c2ccc(C)cc2)[C@H]1C(=O)OCC,0.137
11,CCCCCN1CC=CC23O[C@@H]4C=CCOC(=O)[C@@H]4[C@H]2C(=O)N(CCCO)[C@@H]3C1=O (some centres undefined),0.0707
12,C[C@]1(C(=O)NCc2ccccc2)c2ccccc2C(=O)N(Cc2cc(F)cc(C(F)(F)F)c2)[C@H]1c1ccc(CO)cc1,-0.427
13,COc1ccc(C(O)C2C=CC3C(=O)NC(=O)C3N2Nc2ccccn2)cc1OCc1ccccc1 (centres undefined),0.185
14,C=C(CCCC)C(=O)CC[C@H](OC(=O)c1cccnc1)c1cccc(OCCO)c1,-0.356
15,O=C1OCCC/C=C\[C@H]2OC34C=CCN(Cn5nnc6ccccc65)C(=O)[C@H]3N(CCCCCO)C(=O)[C@@H]4C12 (some centres undefined),-0.0894
16,CC(C)CNC(=O)[C@@H]1c2ccccc2C(=O)N(Cc2cc(C(F)(F)F)cc(C(F)(F)F)c2)[C@H]1c1ccc(CO)cc1,-0.247
17,CC(C)(C)N1CC=CC23O[C@@H]4C=CCOC(=O)[C@@H]4[C@H]2C(=O)N(CCCCCO)[C@@H]3C1=O (some centres undefined),1.03
18,CCOC(=O)C[C@H]1[C@H](OC(=O)c2ccc(-c3ccccc3)cc2)[C@@H](NC(=O)Cc2ccc(OC)cc2)c2cc(OCCCO)ccc2N1C(=O)c1ccc2ccccc2n1,-0.201
19,COCCOC(=O)N1C(=O)[C@@]2(c3cc(C#CCNC(N)=O)ccc31)[C@H](c1ccc(O)cc1)N1[C@H](c3ccccc3)[C@H](c3ccccc3)OC(=O)[C@H]1[C@@H]2C(=O)Nc1nc2ccccc2s1,0.167
20,COc1ccc(C#Cc2ccc3c(c2)[C@]2(C(=O)N3)[C@H](C(=O)NC[C@H](O)c3ccccc3)[C@H]3C(=O)O[C@H](c4ccccc4)[C@H](c4ccccc4)N3[C@@H]2c2ccc(OCCO)cc2)cc1,-0.611
21,O=C1OCCC=C[C@H]2OC34C=CCN(Cc5ccccc5)C(=O)[C@H]3N(CCCO)C(=O)[C@@H]4C12 (some centres undefined),-0.0602
22,COC(=O)[C@@]1(Cc2ccccc2)N=C(c2ccc(OCCCO)cc2)O[C@H]1c1ccccc1N=[N+]=[N-],0.781
